Compound activity as filed in PubChem BioAssay.
A-T KAP1 phos: candidate therapy for ataxia-telangiectasia; AID 485349; F2112 A-T fibroblasts, KAP-1 phosphorylation AlphaLISA; neocarzinostatin DNA damage 30 min before lysis; Potency, µM (titrated, usually from 57.5 µM), usual class: activators; 320,000 tested, 0.19% active; note: nearly all actives have a fitted effect of over 45% in size
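hTERT-immortalized A-T patient fibroblasts (F2112), 500 cells/well in OPTI-MEM, 1% FBS, got compounds for 60 min, then NCS for 30 min at 37C. Lysates were then assayed for phospho-KAP-1 by AlphaLISA (anti-pKAP1 donor, anti-KAP1 acceptor beads), 6 hr at 25C.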
KCNH2 3.1 inh: blocks the human KCNH2 3.1 channel isoform; U2OS KCNH2 3.1, thallium flux FluxOr; active compounds read low; activity change, % (tested at about 1.8 µM); 340,000 tested, 0.95% active; AID 720553;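 active = maximum activity change below -70%; inconclusive = maximum activity change from -70% to -50%; inactive = maximum activity change above -50%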;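 note: thallium influx rate constant from kinetic fluorescence after stimulation buffer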
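Measured as rate of thallium-driven FluxOr signal in transduced U2OS cells carrying the 3.1 channel, read kinetically for 2 min upon stimulation; values are rate constants scaled to DMSO control wells.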
12-LOX inh: inhibitors of human 12S-lipoxygenase ALOX12 | AID 1671190 | purified 12hLO, xylenol orange hydroperoxide absorbance | P18054 | 580,000 tested, 1.1% active | Potency, µM (doses to about 108 µM), hits mostly inhibitors
Target sequence (P18054 whole entry, looked up): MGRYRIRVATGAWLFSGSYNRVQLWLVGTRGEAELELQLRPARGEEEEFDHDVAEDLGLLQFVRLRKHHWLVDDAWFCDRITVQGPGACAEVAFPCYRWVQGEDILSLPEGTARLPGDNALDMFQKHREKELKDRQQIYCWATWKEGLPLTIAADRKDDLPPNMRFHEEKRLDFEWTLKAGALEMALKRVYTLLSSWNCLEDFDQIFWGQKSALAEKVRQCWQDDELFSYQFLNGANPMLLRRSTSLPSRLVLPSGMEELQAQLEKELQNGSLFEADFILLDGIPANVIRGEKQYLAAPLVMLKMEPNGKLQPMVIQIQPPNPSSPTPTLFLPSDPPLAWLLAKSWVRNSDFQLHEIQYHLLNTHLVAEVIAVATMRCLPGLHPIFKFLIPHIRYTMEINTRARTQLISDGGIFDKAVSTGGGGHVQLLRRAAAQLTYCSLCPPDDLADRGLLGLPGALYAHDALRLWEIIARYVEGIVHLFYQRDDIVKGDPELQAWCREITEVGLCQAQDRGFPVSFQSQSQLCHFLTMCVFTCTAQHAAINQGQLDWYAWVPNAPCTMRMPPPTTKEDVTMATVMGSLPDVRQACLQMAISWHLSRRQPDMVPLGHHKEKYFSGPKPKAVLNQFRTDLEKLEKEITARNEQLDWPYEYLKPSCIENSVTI
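Purified human 12hLO at 150 nM in 25 mM Hepes, 0.01% Triton X-100, pH 7.0, preincubated 15 min at room temperature with compound. Reaction started with 40 uM arachidonic acid, 30 min at room temperature. Hydroperoxide measured by Fe-xylenol orange, 573/405 nm absorbance ratio.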
KCNH2 WT inh: inhibitors of human wildtype KCNH2 potassium channel | U2OS, BacMam KCNH2, thallium flux FluxOr; active compounds read low | 340,000 tested, 0.37% active | AID 720551 | activity change, % at 1.84 µM;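 active = maximum activity change below -70%; inconclusive = maximum activity change between -70% and -50%; inactive = maximum activity change above -50%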
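U2OS cells transduced with wild-type KCNH2 virus are loaded with FluxOr dye for 45 min, and thallium flux is measured in kinetic reads before and after stimulation buffer. Rate constants are normalized to DMSO controls.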
A number is an active result; ! = not active in a repeat. This is a sample that favours compounds with a hit; in the whole collection about 1.8% have one here. Unless noted, calls come from the whole dose curve; as a rule, active = well fitted curve in the direction sought with a large enough effect; inconclusive = small, poorly fitted or top-dose-only effect, or another doubt; inactive = no such curve, though single readings can be large; an effect the other way counts as inactive or inconclusive.

Screening Brc1cccc(-c2noc(-c3ccco3)n2)c1 returned 12-LOX inh inactive.
For CCCNC(=O)c1ccc(S(=O)(=O)NCC2(O)CCCNC2)cc1 (stereo unspecified) the results were 12-LOX inh inactive.
`O=C(O)CCc1ccc(S(=O)(=O)Nc2cccc(S(=O)(=O)N3CCCCC3)c2)cc1` gave 12-LOX inh inactive.
For CCCS(=O)(=O)c1ncc(Cl)c(C(=O)N(Cc2ccc(C)cc2)C2CCS(=O)(=O)C2)n1 (stereo unspecified) the results were 12-LOX inh inactive.
COc1ccc2nc(/C=C/c3cccc(O)c3)sc2c1 was read as 12-LOX inh 6.31µM.
`COc1ccccc1NC(=O)CN1CCN(CC(=O)Nc2ccc3c(c2)OCO3)CC1` gave A-T KAP1 phos inactive, KCNH2 3.1 inh inactive, 12-LOX inh inactive and KCNH2 WT inh inactive.
Screening CCCCCCOc1ccc(OC(=O)c2cncc(Br)c2)cc1 returned 12-LOX inh inactive.
CNc1c(NC(=O)NC2CCCC2)c(=O)oc2ccccc12 was read as 12-LOX inh inactive.
COCCCN1CCN(C2Cc3ccccc3Sc3ccc(Cl)cc32)CC1 (stereo unspecified) was read as A-T KAP1 phos inactive, KCNH2 3.1 inh -86, 12-LOX inh inconclusive and KCNH2 WT inh inconclusive.
CC(=O)Nc1nc(CC(C)C)cc(-c2ccco2)c1C#N was read as KCNH2 3.1 inh inactive, 12-LOX inh 13µM and KCNH2 WT inh inactive.
`O=[N+]([O-])c1ccc(COc2ccc(Br)cc2CN2CCOCC2)cc1` gave A-T KAP1 phos inactive, KCNH2 3.1 inh -90, 12-LOX inh inconclusive and KCNH2 WT inh inactive.
COc1ccccc1N1CCN(Cc2nc(N)nc(Nc3ccccc3)n2)CC1 was read as A-T KAP1 phos inactive, KCNH2 3.1 inh inconclusive, 12-LOX inh inactive and KCNH2 WT inh inactive.
Screening CN1/C(=C/c2cccc[n+]2CCO)Sc2ccccc21 returned A-T KAP1 phos inactive, KCNH2 3.1 inh inactive, 12-LOX inh 44.7µM and KCNH2 WT inh inactive.
For COc1ccccc1C(=O)Nc1ccnn1C1CCN(Cc2cn(C)c3ccccc23)CC1 the results were A-T KAP1 phos inactive, KCNH2 3.1 inh -77, 12-LOX inh inactive and KCNH2 WT inh inactive.
Screening Cc1csc(/C(C#N)=C\C2=Cc3cc(Cl)ccc3OC2)n1 returned 12-LOX inh 50.1µM.
`CCCCNC(=O)Cc1csc2nc(C)c(-c3cc(C)n(-c4cccc(Cl)c4)n3)c(=O)n12` gave 12-LOX inh 40µM.
CCOCCCNC(=O)CN1C(=O)CSc2ccccc21 was read as A-T KAP1 phos inactive, KCNH2 3.1 inh -72, 12-LOX inh inactive and KCNH2 WT inh inactive.
Screening Cc1cc(Nc2ccccc2Cl)c2ccccc2n1 returned KCNH2 3.1 inh inactive, 12-LOX inh inactive and KCNH2 WT inh inactive.
`O=C1/C(=C/c2ccco2)SC(=S)N1CCC(=O)N1CCCCC1CCO` (stereo unspecified) gave A-T KAP1 phos inactive, KCNH2 3.1 inh inactive, 12-LOX inh 44.7µM and KCNH2 WT inh inactive.
For CCN(CCn1cccn1)C(=O)CCc1nnc(-c2ccccc2)o1 the results were A-T KAP1 phos inactive, KCNH2 3.1 inh inactive, 12-LOX inh inconclusive and KCNH2 WT inh inactive.
Screening CC(C)C[C@H]1CN=C(Nc2ccccc2)N1CCC1CCCCC1 returned A-T KAP1 phos inactive, KCNH2 3.1 inh inconclusive, 12-LOX inh inactive and KCNH2 WT inh inactive.
COc1ccc2c(=O)c(-c3ccccc3)coc2c1C was read as 12-LOX inh 31.6µM.
`CN1CCN(/N=C/c2ccc(N(c3ccccc3)c3ccccc3)cc2)CC1` gave A-T KAP1 phos inactive, KCNH2 3.1 inh -72.4, 12-LOX inh inactive and KCNH2 WT inh inactive.
`COc1cccc(CC2(CO)CCCN(c3ccc(-c4nccn4C)nn3)C2)c1` (stereo unspecified) gave 12-LOX inh inactive.
Screening CC(/C=N/n1c(-c2ccc(C)cc2)n[nH]c1=S)=C\c1ccco1 returned A-T KAP1 phos inactive, KCNH2 3.1 inh inactive, 12-LOX inh inconclusive and KCNH2 WT inh inactive.
For Cc1cccc(-c2n[nH]c(=S)n2/N=C/C=C/c2ccco2)c1 the results were A-T KAP1 phos inactive, KCNH2 3.1 inh inactive, 12-LOX inh 25µM and KCNH2 WT inh inactive.
For COc1ccc(NC(=O)CN2CCN(CC(=O)Nc3ccc(OC)cc3)CC2)cc1 the results were A-T KAP1 phos inactive, KCNH2 3.1 inh -107.8, 12-LOX inh inactive and KCNH2 WT inh -91.9.
Screening O=C(Cc1ccccc1)Nc1ccccc1C(=O)Nc1ccccc1 returned A-T KAP1 phos inactive, KCNH2 3.1 inh -123.3, 12-LOX inh inactive and KCNH2 WT inh inactive.
`Cc1ccc(-c2cc(-c3ccc(F)cc3)nc(N)c2C#N)o1` gave A-T KAP1 phos inconclusive, KCNH2 3.1 inh inactive, 12-LOX inh 6.31µM and KCNH2 WT inh inactive.
For COC(=O)c1ccc(OC(=O)c2ccc(SC)cc2OC)cc1 the results were 12-LOX inh inactive.
For Cc1ccc(NC2c3ncccc3C(=O)N2c2ccccc2C)cc1C (stereo unspecified) the results were A-T KAP1 phos inactive, KCNH2 3.1 inh inactive, 12-LOX inh 10µM and KCNH2 WT inh inactive.
For COc1ccc(-c2cc(-c3cccs3)nc3sc(C#N)c(N)c23)cc1 the results were A-T KAP1 phos inconclusive, KCNH2 3.1 inh inactive, 12-LOX inh inactive and KCNH2 WT inh inactive.
O=C(O)CC1NC(=S)N(c2ccccc2)C1=O (stereo unspecified) was read as A-T KAP1 phos inactive, KCNH2 3.1 inh inactive, 12-LOX inh inactive and KCNH2 WT inh inactive.
For CC(/C=C1\SC(=S)N(NC(=O)c2ccc(C)cc2)C1=O)=C\c1ccccc1 the results were A-T KAP1 phos inactive, KCNH2 3.1 inh inactive and KCNH2 WT inh inactive.
For CCc1ccc(NC(=O)COC(=O)CCc2nc3cc(S(=O)(=O)N(CC)CC)ccc3n2C)cc1 the results were A-T KAP1 phos inactive, KCNH2 3.1 inh inactive, 12-LOX inh inactive and KCNH2 WT inh inactive.
Screening O=C(O)c1cccc(-n2cccc2/C=C2/NC(=O)N(c3ccc(Cl)cc3)C2=O)c1 returned A-T KAP1 phos inactive, KCNH2 3.1 inh inactive, 12-LOX inh 7.94µM and KCNH2 WT inh inactive.
CCc1nc(-c2ccc(-c3ccc(OC)cc3)nc2OC)no1 was read as A-T KAP1 phos inactive, KCNH2 3.1 inh inactive, 12-LOX inh inactive and KCNH2 WT inh inactive.
